The values that follow come from PubChem BioAssay AID1159580 (chemical genetic matrix, 2015).

This experiment can be described thus: chemical genetic growth profiling, strain panel (AID 1159580).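 Also: tested at 20 µM; growth read once vehicle control cultures reached saturation at 30 °C; 1 = growth at the plate median or of vehicle wells; lower values mean less growth of the strain.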 Conditions: S. cerevisiae deletion strains, growth OD.
The mark [1] stands for this setting: locus YAL040C, strain CLN3, active compounds read low.
The mark [2] stands for this setting: locus YDR150W, strain NUM1, active compounds read low.
Where [3] appears, read: locus YDR363W, strain ESC2, active compounds read low.
The mark [4] stands for this setting: locus YER002W, strain NOP16, active compounds read low.
The mark [5] stands for this setting: locus YJR075W, strain HOC1, active compounds read low.
Setting [6] is: locus YMR307W, strain GAS1, active compounds read low.
Setting [7] is: locus YNL175C, strain NOP13, active compounds read low.
Setting [8] is: locus YNL197C, strain WHI3, active compounds read low.
Setting [9] is: locus YNL224C, strain SQS1, active compounds read low.
Where [10] appears, read: locus YOR083W, strain WHI5 (second series), active compounds read low.
[11] abbreviates: locus YCL061C, strain MRC1 (second series), active compounds read low.
The mark [12] stands for this setting: locus YGR078C, strain PAC10, active compounds read low.
Setting [13] is: locus YPL055C, strain LGE1, active compounds read low.

Screen size: about 5,500 compounds; about 2,000 (36%) were called active. Roughly 18% stayed inconclusive and do not appear here. The list shows a part of the results. Unmarked numbers belong to inactive results. Rule as the data show it: active = normalized growth mostly below about 0.91 (no sharp cut-off); inconclusive = no clear call, values can overlap the other calls; inactive = mostly above about 0.92.

Consider `Nc1ncnc2c1ncn2C1CCCC1`, for which the normalized growth is 1.01 under setting [1]; 1 under setting [2]; 1.02 under setting [3]; 1.01 under setting [4]; 1.02 (locus YGR229C, strain SMI1, active compounds read low); 1.04 under setting [5]. Also, the normalized growth reads like this: under setting [6], 1.01; (locus YNL128W, strain TEP1, active compounds read low) 1.03; under setting [7], 1.01; under setting [8], 1.01; under setting [9], 1.03; under setting [10], 1.01. Besides, the normalized growth (locus YPL241C, strain CIN2, active compounds read low) was 1.01.
`Nc1ncnc2c1c(-c1ccc(Oc3ccccc3)cc1)cn2C1CCCC1`: the normalized growth is, setting by setting: under setting [1], 0.94; under setting [11], 1.01; under setting [3], 1.02; under setting [4], 1.02; under setting [12], 0.934; under setting [5], 1.02. For the same compound, the normalized growth under setting [7] was 1.01; the normalized growth under setting [8] was 1.1; the normalized growth under setting [9] is 0.952; the normalized growth under setting [10] is 0.838 (active); the normalized growth under setting [13] is 0.989.
For the compound `C[C@@H]1O[C@@H](O[C@H]2C[C@@H](O)[C@]3(CO)[C@@H]4C(CC[C@]3(O)C2)[C@@]2(O)CC[C@H](C3COC(=O)C3)[C@@]2(C)C[C@H]4O)[C@H](O)[C@H](O)[C@H]1O` (some centres not stated), the normalized growth under setting [1] is 0.998; the normalized growth under setting [11] was 1; the normalized growth under setting [2] was 0.996; the normalized growth under setting [3] was 1; the normalized growth under setting [4] was 0.996; the normalized growth under setting [12] is 1.01. Further, the normalized growth was 1.01 under setting [6]; 0.98 under setting [7]; 1 under setting [8]; 0.974 under setting [9]; 1.01 (locus YNL322C, strain KRE1, active compounds read low); 1.05 under setting [10]. The normalized growth under setting [13] was 1.01.
